Screens as filed in PubChem.
Shown are actives, neighbours in structure and some others; about 5.7% of the full set was active somewhere.
ssDAF12 agonist: activators of S. stercoralis DAF-12 nuclear receptor | HEK293 ssDAF-12/GRIP1 lit1-tk-luc reporter, luminescence; % of 3 µM dafachronic acid response | activation, % at 6.8 µM | actives 1% (n = 370,000);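 active means activation above the mean over all tested compounds plus 3 SD, cut at about 0.9% in these data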;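 further: 0% = DMSO-only wells and 100% = 3 µM delta7-dafachronic acid wells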
hcDAF12 agonist: activates DAF-12 receptor from parasite H. contortus; HEK293 hcDAF-12 lit1-tk-luc reporter, luminescence; 0% DMSO, 100% Δ7-dafachronic acid; activation, % at 6.8 µM; actives 1.4% (n = 370,000);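 active means activation above the mean of all tested compounds plus 3 SD, cut at about 5.5% in these data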;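 further: 100% = response to 3 µM Δ7-dafachronic acid high control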
AHR act: human AHR activation; P35869; AHR-responsive luciferase reporter cells, luminescence; activation, % at 5 µM; actives 2.5% (n = 320,000); AID 2796; in the data active means activation above about 47%;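 further: 0% = vehicle wells and 100% = reference agonist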
hgDAF-12 ag: activates the H. glycines DAF-12 receptor ligand-binding domain | HEK293 GAL4-hgDAF12 UAS-luciferase reporter, agonist luminescence; normalized to butyrate control | activation, % at 6.8 µM | actives 1.8% (n = 370,000) | AID 687014;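 active means activation above a cutoff set at the mean of all screened compounds plus 3 SD, cut at about 10% in these data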;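 further: 0% = DMSO wells and 100% = sodium butyrate wells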
DAX1 inh-1: DAX1 (NR0B1) inhibition, primary screen; actives 1.1% (n = 370,000); inhibition, % at 6.8 µM; HEK293T StAR-luciferase reporter, SF-1/DAX-1 repression relief;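 active means inhibition above the mean over all tested compounds plus 3 SD, cut at about 3.6% in these data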;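 further: 0% = DAX-1 cells with DMSO and 100% = cells lacking DAX-1 with DMSO; higher inhibition means more luminescence from relief of DAX-1 repression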
DAX1 inh-2: inhibitors of human orphan nuclear receptor DAX1 (NR0B1); P51843; HEK293 Gal4-DAX1 luciferase reporter, luminescence; inhibition, % at 6.75 µM; actives 0.99% (n = 340,000);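 active means inhibition above the mean over all tested compounds plus 3 SD, cut at about 4.2% in these data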;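 further: 0% = DAX1-transfected cells with DMSO and 100% = empty-vector control cells with DMSO; inhibition shows as a rise in luminescence from relieved DAX1 repression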
Target sequence (P51843 207-470 limits assumed): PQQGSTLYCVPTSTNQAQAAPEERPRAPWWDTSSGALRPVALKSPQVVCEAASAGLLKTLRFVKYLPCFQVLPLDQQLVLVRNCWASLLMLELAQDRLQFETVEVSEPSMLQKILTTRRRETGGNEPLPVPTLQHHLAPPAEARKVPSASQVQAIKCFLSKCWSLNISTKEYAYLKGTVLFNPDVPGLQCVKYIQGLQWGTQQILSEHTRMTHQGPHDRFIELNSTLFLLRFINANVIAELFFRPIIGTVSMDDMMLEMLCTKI
hgDAF12 ag: hgDAF-12 agonism, confirmation assay; activation, % at 6.8 µM; actives 80% (n = 3,300); HEK293 GAL4-hgDAF12 luciferase reporter, agonist mode; percent of butyrate response; AID 743050; shares compounds with hgDAF-12 ag;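 active means mean activation over triplicate wells above the hit cutoff derived from the earlier primary screen, cut at about 11% in these data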;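 further: 0% = DMSO low control and 100% = 2 mM sodium butyrate high control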
LXRb DAF12 ctr: LXR-beta agonism as DAF-12 counter-screen; activation, % at 6.8 µM; shares compounds with hgDAF-12 ag; HEK293 Gal4-LXR luciferase reporter, 24 h; AID 743051; 3,300 tested, under 10 active;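 active means mean activation of the triplicate above a set limit carried over from the primary screen, none filed active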
Target sequence (P55055 whole entry, looked up, the tested form may be a part): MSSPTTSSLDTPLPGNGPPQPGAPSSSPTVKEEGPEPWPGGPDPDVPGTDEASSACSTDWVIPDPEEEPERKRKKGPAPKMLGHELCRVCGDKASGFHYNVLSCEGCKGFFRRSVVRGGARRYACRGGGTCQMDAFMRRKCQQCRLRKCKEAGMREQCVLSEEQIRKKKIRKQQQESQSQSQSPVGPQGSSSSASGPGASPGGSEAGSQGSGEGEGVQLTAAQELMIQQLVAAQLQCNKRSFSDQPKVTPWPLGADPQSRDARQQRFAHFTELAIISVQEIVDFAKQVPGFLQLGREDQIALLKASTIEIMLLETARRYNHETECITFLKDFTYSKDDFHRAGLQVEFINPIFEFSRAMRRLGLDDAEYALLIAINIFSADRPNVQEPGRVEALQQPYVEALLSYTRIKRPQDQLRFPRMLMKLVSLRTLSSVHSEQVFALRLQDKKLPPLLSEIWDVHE
* = called active by the depositor; nt = not tested or not shown.

SMILES	ssDAF12 agonist	hcDAF12 agonist	AHR act	hgDAF-12 ag	DAX1 inh-1	DAX1 inh-2	hgDAF12 ag	LXRb DAF12 ctr
CCc1c(C)nc2cc(-c3ccccc3)[nH]n2c1=O	0.3	3.1	44.9	7.7	1.1	2.3	nt	nt
Cc1ccc(NC(=O)c2cc3c(s2)CCCC3)cc1	0.4	5.4	29.9	19.1*	4.2*	6.6*	17.4*	1.0
C=CCON1C(=O)C(=O)N(OCC=C)[C@H]2CCCC[C@H]21	-0.9	-1.5	-0.7	-1.1	-0.2	nt	nt	nt
O=C(OCC(=O)N1CCOCC1)c1ccccc1Cc1ccccc1	0.8	6.3*	-1.3	17.2*	4.1*	2.7	18.4*	0.5
Clc1ccc2nc(N3CCCCC3)[nH]c2c1	0.3	5.7*	9.5	19.9*	4.5*	1.4	17.2*	0.9
O=C(Nc1ccc(NC(=O)c2ccccc2F)cn1)c1ccco1	0.2	3.0	-4.1	14.4*	1.1	-2.5	10.3	0.6
c1cncc(-c2nc(-c3ccc4c(c3)OCCO4)cs2)c1	0.3	5.8*	4.1	15.1*	1.3	4.6*	15.7*	0.8
Cc1ccc2c(c1)CCCN2C(=O)c1cc(C)on1	-0.3	0.7	-1.1	1.7	-0.7	-0.8	nt	nt
CC(=O)c1ccc(S(=O)(=O)NCCc2cn3ccc(C)cc3n2)cc1	-0.9	0.1	2.3	-1.1	1.9	0.9	nt	nt
COC(=O)c1cc(Br)c(=O)n(CCc2ccc(O)cc2)c1	-1.6	-1.4	-2.3	-1.4	-0.4	-0.3	nt	nt
COc1ccccc1Oc1ccc(N/C=C/C(=O)c2ccco2)cc1	-1.2	4.0	16.5	8.9	2.3	1.4	nt	nt
O=C(NNC(=S)Nc1ccc(Cl)cc1)c1cccs1	-1.2	1.7	3.3	14.2*	1.8	3.3	6.7	0.3
COc1ccc(NC(=O)c2cc3ccccc3cc2O)cc1	-0.4	3.1	23.0	15.4*	1.5	1.6	15.8*	0.4
Cc1cccc(S(=O)(=O)Nc2ccc(-c3nc4ccc(C)cc4s3)cc2)c1	-0.2	4.5	17.1	22.5*	4.2*	2.9	21.1*	0.8
CC(=O)N(/N=C1\Sc2ccccc2C1=O)c1ccc(C)cc1C	-2.7	-3.8	37.7	-11.0	-3.5	0.8	nt	nt
COc1ccc(C=C(C(=O)c2ccccc2)C(=O)c2ccccc2)cc1	-0.7	0.9	nt	13.5*	1.9	nt	11.4*	0.5
O=C(CNC(=O)c1cccs1)c1ccc(Br)cc1	-0.7	1.7	-3.9	14.9*	1.9	0.2	14.0*	0.7
CSc1cccc(NC(=O)/C=C/c2cccc(Cl)c2)c1	-1.2	1.9	-5.7	8.4	2.2	1.2	nt	nt
Cc1cccc2cc3ccccc3nc12	-1.7	0.2	0.0	2.1	-0.4	-0.2	nt	nt
CC/C(=N\NC(=O)c1cc(C)oc1C)c1ccc(OC(F)F)cc1	-1.5	0.8	nt	5.4	1.8	2.2	nt	nt
Cc1csc2nc(CSc3nc4ccccc4o3)cn12	-0.5	0.2	12.2	13.4*	0.7	1.5	8.2	0.2
O=C(Nc1nnc(-c2ccco2)s1)C1CCCCC1	-0.4	1.5	-3.7	6.5	1.5	3.5	nt	nt
CCN(CC)c1ccc(/C=N/NC(=O)c2ccco2)cc1	0.4	5.3	6.2	16.7*	1.4	-2.5	20.8*	0.8
Cc1cccc(CNC(=O)Cn2ccc3cc(S(=O)(=O)N4CCCC4)ccc32)c1	-0.8	-1.0	1.7	-1.3	-0.4	0.5	nt	nt
Cc1noc(/C=C/N(C)C)c1S(=O)(=O)N(C)CC(=O)N1CCc2ccccc21	nt	nt	1.8	nt	nt	nt	nt	nt
SMILES	ssDAF12 agonist	hcDAF12 agonist	AHR act	hgDAF-12 ag	DAX1 inh-1	DAX1 inh-2	hgDAF12 ag	LXRb DAF12 ctr
Cc1cccc(C)c1Nc1nnc(SCC(=O)NCc2ccco2)s1	-0.6	-0.6	1.1	-0.7	-0.3	-1.1	nt	nt
O=c1[nH]c(-c2ccncc2)nc2ccccc12	-0.4	1.2	13.5	3.1	0.3	-0.6	nt	nt
CC(=O)C1=C(C)N(CC(C)C)C(=S)NC1c1cccc(Cl)c1 (stereo not drawn)	-1.1	-1.4	nt	-0.2	-0.8	nt	nt	nt
CS(=O)(=O)N(Cc1nc(-c2ccc(F)cc2)no1)c1ccccc1Cl	-1.6	-2.2	-4.7	-1.8	0.3	0.0	nt	nt
O=C(Nc1ccc(F)c(Cl)c1)c1cc(C2CCCN(C(=O)C3CC3)C2)on1 (stereo not drawn)	-0.1	1.1	nt	14.7*	4.4*	nt	8.3	0.7
COc1ccccc1NC(=O)Nc1nc(CC(=O)N2CCN(c3ccccc3OC)CC2)cs1	-1.2	-2.2	5.9	-5.5	-4.3	-2.0	nt	nt
O=C(C1=NN[C@@H]2C(=O)N(c3cccc(C(F)(F)F)c3)C(=O)[C@H]12)c1ccc2ccccc2n1	-2.9	-4.9	29.4	-12.6	-2.6	-0.3	nt	nt
CCOc1ccc(C2NC(=O)c3ccccc3O2)cc1 (stereo not drawn)	-0.9	3.5	3.3	2.5	0.2	1.4	nt	nt
O=C(Nc1nccs1)c1cn2ccccc2n1	0.2	5.8*	61.8*	15.1*	3.6	0.4	13.9*	0.6
Cc1ccc(Oc2ccc(S(=O)(=O)N3CCOCC3)cc2C(N)=O)cc1C	-0.7	-2.0	-0.6	1.4	-2.1	0.2	nt	nt
CCOC(=O)C1(Cc2ccccc2Cl)CCN(C(=O)CN2CCOC2=O)CC1	0.2	2.4	4.5	16.6*	1.9	2.3	10.2	0.3
O=C(O)c1cc(-c2ccc(N3CCOCC3)cc2)nn1-c1ccc(F)cc1F	-1.6	-0.6	1.1	16.9*	-0.4	0.4	0.5	-0.1
COC(=O)c1sc(NC(=O)c2ccc(C)o2)nc1C	0.2	2.4	24.5	13.8*	1.6	-0.7	10.5*	0.8
CC(=O)c1ccc(NC(=O)N2CCc3ccccc3C2)cc1	-1.3	-0.3	1.4	2.8	-2.7	-0.3	nt	nt
CCOc1ccc2nc(N3CCCC(C(=O)NCCCN4CCOCC4)C3)sc2c1 (stereo not drawn)	-0.9	4.2	13.1	4.2	3.2	0.7	nt	nt
C=CCNc1ncnc2c1cnn2-c1cccc(C)c1	-0.6	2.1	-7.0	17.2*	6.3*	1.7	16.1*	0.8
C[C@@H]1CN([C@H](C)CO)C(=O)CCCn2cc(nn2)CO[C@H]1CN(C)S(=O)(=O)c1ccc(Cl)cc1	-0.8	-0.5	nt	-1.2	0.5	nt	nt	nt
O=c1c2c(nc3cc(-c4ccccc4)[nH]n13)CCC2	-0.2	3.0	31.2	15.0*	2.5	0.2	13.3*	0.8
CCCC1(C(=O)O)NC(c2ccc(OC)cc2O)C2C(=O)N(c3ccc(OC)cc3)C(=O)C21 (stereo not drawn)	-1.4	0.6	0.9	3.0	0.3	2.3	nt	nt
